Screening results: PubChem BioAssay, National Center for Advancing Translational Sciences (NCATS)
Most compounds without a hit are left out; they make up all but 4.1% or so of the library.
AmpC no deterg – qHTS Inhibitors of AmpC Beta-Lactamase (assay without detergent) | P00811 | AmpC nitrocefin hydrolysis, absorbance 480 nm, 0.0001% Triton | Potency, µM (highest dose often 57.1 µM), inactives show at the highest dose activity change, negative = inhibition, actives largely listed as inhibitors | hit rate 0.52% among 330,000 | AID 485341, 2010;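 note: plate controls were no compound for no effect and no enzyme for full effect; nearly all actives have a fitted effect of over 20% in size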
Target sequence (P00811 whole entry, looked up): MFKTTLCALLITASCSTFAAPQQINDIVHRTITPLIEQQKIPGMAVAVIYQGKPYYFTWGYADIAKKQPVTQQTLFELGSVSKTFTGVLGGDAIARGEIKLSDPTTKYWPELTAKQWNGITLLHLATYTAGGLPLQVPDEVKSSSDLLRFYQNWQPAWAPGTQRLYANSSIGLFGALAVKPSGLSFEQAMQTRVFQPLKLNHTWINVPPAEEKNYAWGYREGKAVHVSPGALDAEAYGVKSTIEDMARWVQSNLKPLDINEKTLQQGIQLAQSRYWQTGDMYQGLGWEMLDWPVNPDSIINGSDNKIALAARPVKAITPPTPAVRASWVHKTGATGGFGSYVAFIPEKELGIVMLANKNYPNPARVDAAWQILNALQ
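20 mM phosphate pH 7.0 + 0.01% (detergent screen) or 0.0001% Triton X-100; 5.3 nM AmpC reagent; cpd preinc 15 min RT; nitrocefin (800 uM stock) to start; A480 q20 s × 4 min; Activity was normalised to no-enzyme and no-compound control wells.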
Sm TGR block – qHTS Assay for the Inhibitors of Schistosoma Mansoni Peroxiredoxins; Schistosoma mansoni thioredoxin glutathione reductase (TGR), Q962Y6; purified TGR, DTNB reduction, TNB absorbance 405 nm; Potency, µM (doses to about 114 µM), for the others: at the top dose activity change, negative = inhibition, usual class: inhibitors; hit rate 3% among 360,000; AID 485364, 2010; note: nearly all actives have a fitted effect of over 60% in size
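First, TGR (20 nM dispensed) and NADPH were mixed with compound. Second, a 15 min room-temperature incubation followed. Third, further NADPH and then DTNB were added to start the reaction. Finally, TNB absorbance was monitored kinetically.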
AmpC detergent – qHTS Inhibitors of AmpC Beta-Lactamase (assay with detergent); AmpC hydrolysis of nitrocefin, absorbance 480 nm, 0.01% Triton; Potency, µM (top dose mostly 114 µM), inactives show at the top dose activity change, negative = inhibition, usual class: inhibitors; hit rate 0.041% among 370,000; P00811;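 note: 0% = no-compound wells and -100% = no-enzyme wells; nearly all actives have a fitted effect of over 25% in size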
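20 mM phosphate pH 7.0 + 0.01% (detergent screen) or 0.0001% Triton X-100; 5.3 nM AmpC reagent; cpd preinc 15 min RT; nitrocefin (800 uM stock) to start; A480 q20 s × 4 min; Activity was normalised to no-enzyme and no-compound control wells.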
FMDV inh – High Throughput Screening for Foot and Mouth Disease Virus Antivirals. FMDV antiviral cell-based qHTS. Potency, µM (highest dose often 57.9 µM), for inactives: top-dose activity change, negative = inhibition, hits mostly inhibitors. hit rate 1.2% among 410,000; calls by dose curve; tested in HEK293T cells; note: read-out not given here; nearly all actives have a fitted effect of over 45% in size
AMA1-RON2 inh – qHTS for Inhibitors of AMA1-RON; Towards Development of Antimalarial Drug Lead: Primary Screen | hit rate 0.2% among 360,000 | Plasmodium falciparum AMA1 (3D7) - RON2 peptide interaction | Potency, µM (series often up to 58.2 µM), inactives show top-dose activity change, negative = inhibition, most hits filed as inhibitors | AlphaScreen AMA1-biotinylated RON2 peptide binding;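 note: 0% = vehicle wells and -100% = peptide control; nearly all actives have a fitted effect of over 45% in size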
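AMA1 (3D7) with his tag at 25 nM final met compounds first, then biotinylated RON2 peptide at 25 nM; detection used donor plus acceptor beads, 10 µg/mL apiece, read by AlphaScreen after 30 min at room temperature.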
An asterisk follows results filed as active; u = inconclusive; x = no result shown; [ ] = dose if it differs, or a comment. Unless noted, calls come from the whole dose curve; as a rule, active = well fitted curve in the direction sought with a large enough effect; inconclusive = small, poorly fitted or top-dose-only effect, or another doubt; inactive = no such curve, though single readings can be large; an effect the other way counts as inactive or inconclusive. Unless noted, % is set by controls: 0 for no effect and ±100 for the full control effect; potency is the fitted concentration of half-maximal effect.

SMILES	AmpC no deterg	Sm TGR block	AmpC detergent	FMDV inh	AMA1-RON2 inh
Cc1nc2sc(C(=O)O)c(N)c2c2c1COC(C)(C)C2	-1%	0%	u	-2%	27%
C=CCn1c(=S)[nH]c2scc(-c3ccc(C)o3)c2c1=O	-18%[11.4 µM]	35µM*	u	1%	68%
O=C(c1ccccc1)c1cc2ccc(O)cc2oc1=O	-26%	-12%	1%	55%	-13%
CCOC(=O)C1=C(CC)OC(N)=C(C#N)C1c1ccc(NC(C)=O)cc1 (stereo not given)	-26%	11µM*	u	0%	21%
O=C(Nc1nc(-c2ccccc2)ns1)c1ccc(Cl)cc1	x	-6%	0%	5%	x
COc1ccc(C(=O)N2CCN(c3ccc(NC(=O)c4ccco4)cc3)CC2)cc1	-7%	8%	4%	-26%	5%
Cc1ccc2[nH]c3c(c2c1)CN(C(=O)CN1CC(C)OC(C)C1)CC3 (stereo not given)	3%	40µM*	-1%	-11%	-1%
Cc1c(CC(=O)NCCCCCC(=O)O)c(=O)oc2cc3c(cc12)CCC(C)(C)O3	-24%	6%	-1%	-16%	3%
O=C1CC(N2CCCc3ccccc32)C(=O)N1c1ccccc1 (stereo not given)	-7%	25µM*	u	-15%	-8%
Cc1ccc(S(=O)(=O)/N=C2/C=C(Sc3ncn[nH]3)C(=O)c3ccccc32)c(C)c1	25µM*	0.63µM*	-18%	x	x
COc1ccc(CCNC(=O)C(C)n2c(=O)cc(-c3ccccc3)c3c(C)nn(C)c32)cc1OC (stereo not given)	x	1%	2%	-10%	x
O=C(NC1CC(=O)N(c2cccc(F)c2)C1)c1ccc(S(=O)(=O)N2CCOCC2)cc1 (stereo not given)	x	2%	-6%	-15%	x
COc1ccc(N2CCN(C(=O)/C=C/c3ccco3)CC2)cc1	1%	18µM*	u	-8%	13%
CCOC(=O)c1c(C)nn(-c2ccc(NC(=O)/C=C/C(=O)O)cc2)c1C	-48%	50µM*	-6%	-24%	0%
O=C(NC(=S)Nc1cccc2ncccc12)c1ccco1	-14%	14µM*	5%	-7%	-12%
Cc1cccc(Cn2c(=O)n(Cc3ccccc3)c(=O)c3c2c2cc(C)ccc2n3C)c1	x	7%	20%	-15%	x
CC(C)N(Cc1ccccc1)C(=O)CN1C(=O)CSc2ccc(S(=O)(=O)N3CCCC3)cc21	x	1%	0%	-10%	x
CCCSc1ncnc2c1c(-c1ccccc1)cn2-c1ccccc1OC	x	-4%	4%	-21%	x
Cc1ccc(-c2nc(CSc3nnc(C)n4c3cc3occc34)c(C)o2)cc1	x	1%	-9%	-24%	x
CC(O)CN1C(=O)C(CC(=O)Nc2ccc(Cl)cc2)SC1=Nc1ccccc1 (stereo not given)	96%	18µM*	-10%	u	7%
O=C(O)Cc1ccc(NC(=S)Nc2ccc(Br)cc2Cl)cc1	-15%	22µM*	1%	3%	5%
Cc1ccc(C)c(NC(=O)C(CC(C)C)N2Cc3ccccc3C2=O)c1 (stereo not given)	x	18%	4%	-5%	x
COc1cccc(CN(C)Cc2c(O)ccc3ccccc23)c1	-21%	2.5µM*	u	12%	0%
O=C1C=CC(=C(c2ccc(O)cc2)c2ccc(O)cc2)C=C1	-21%	0%	-4%	13µM*	-8%
O=C(CSCc1nc2cccnc2n1C1CCCCC1)NCc1cccc(Br)c1	x	1%	2%	-20%	x
SMILES	AmpC no deterg	Sm TGR block	AmpC detergent	FMDV inh	AMA1-RON2 inh
COc1ccc(-c2ccc(C(c3c(C)[nH][nH]c3=O)c3c(C)[nH][nH]c3=O)o2)c([N+](=O)[O-])c1	-27%	28µM*	-7%	x	49%
CCN(CC)CCC(c1ccc(N(C)C)cc1)c1c(OC)cc(OC)c2c(-c3ccccc3)cc(=O)oc12 (stereo not given)	187%	-4%	2%	9%	18µM*
C=CCn1c(SCC(=O)NCC2CCCO2)nc2scc(-c3ccccc3)c2c1=O (stereo not given)	114%	1%	9%	-19%	-3%
NNc1ccc2nncn2n1	-9%	35µM*	-3%	-13%	32%
CSc1ncc(/C=C2/C(=O)NC(=O)N(c3ccc(C)cc3)C2=O)cn1	-26%	2.5µM*	2%	-10%	9%
Cc1ccc2c(c1)CN(CCNC(=O)C(C)Oc1ccccc1)CC(C)O2 (stereo not given)	x	x	x	-8%	x
Oc1ccc2ccccc2c1C=NC12CN3CCN(CN(C3)C1)C2	-21%	45µM*	-1%	u	60%
Cc1cccc(NC(=O)CN2C(=O)N/C(=C\c3ccc(-c4cccc(C(=O)O)c4)o3)C2=O)c1	-39%	56µM*	7%	15%	-3%
N#Cc1cccc2c1-c1ccccc1/C2=N/NC(N)=S	-36%	1%	1%	35µM*	70%
O=C(Nc1ccc(N2CCOCC2)nc1N1CCOCC1)c1cccc(C(F)(F)F)c1	58%	7%	-11%	-16%	-6%
CSc1ccccc1OCc1cc(C(=O)N(C)Cc2ccc3nsnc3c2)no1	3%	0%	-8%	7%	-14%
O=C(CCl)Nc1ccccc1Sc1ccc(Cl)cc1	-23%	-32%	1%	32µM*	13%
CCOC(=O)N1CCN(C(=O)c2ccc3nc(N4CCCCC4)sc3c2)CC1	79%	2%	-3%	38%	-19%
CCN(CC)CCN(C)C(=O)c1ccc(-c2ccccc2)nc1N(C)C	x	x	x	-2%	x
CCOC(=O)c1cc(OC(=O)c2ccccc2OC)n(-c2ccccc2)n1	-10%	35µM*	15%	-6%	13%
O=C(NCc1cccnc1)c1ccccc1NS(=O)(=O)c1ccc(F)cc1	-21%	-1%	-2%	-16%	1%
COCCCn1c(SCC(=O)Nc2ccc3c(c2)OCCO3)nnc1-c1ccoc1C	4%	0%	-11%	-20%	11%
O=C(/C=C/c1ccco1)Nc1cccc(NC(=O)/C=C/c2ccco2)n1	-50%	-36%	0%	19%	24%
Cc1cc(SCC(=O)NC2(C#N)CCCCC2)nc2c(C)cccc12	32µM*	3%	-15%	-1%	5%
CC(C)OCC(O)CN1CCN(CCN2C(=O)c3cccc4cccc(c34)C2=O)CC1 (stereo not given)	10%	-2%	u	-18%	-5%
COc1ccc(NC(=O)CSc2nc(-c3ccc(OC)cc3)[nH]c2-c2ccc(OC)cc2)cc1	x	-7%	-2%	12%	x
Cc1ccc(CNC(=O)Cn2c(=O)oc3ccccc32)o1	-8%	28µM*	-7%	23%	24%
COc1ccc(NC(=S)N/C(=N/CS(=O)(=O)c2ccccc2)c2ccccc2)cc1	-16%	40µM*	1%	x	-6%
COC(=O)c1cccc(C(=O)N2CCc3c(cnc(C)c3CNC(=O)/C=C/c3cccs3)C2)c1	x	x	x	-8%	x
COc1cccc(C(=O)N2CCc3c(C(=O)NC(C)c4ccco4)c(OC)cc(=O)n3CC2)c1OC (stereo not given)	x	x	x	23%	x
